# From PubChem BioAssay AID720504 (National Center for Advancing Translational Sciences (NCATS), 2013)
# The campaign covered roughly 360,000 compounds. About 10,000 (2.8%) were called active. Not shown: some 4% with an inconclusive outcome. The sample holds actives, similar compounds and a random draw of the others, so the mix is not that of the screen. Calls come from the whole dose curve; as a rule, active = well fitted inhibition curve with a large enough effect; inconclusive = small, poorly fitted or top-dose-only effect; inactive = flat fitted curve, though single readings scatter.
# Molecular target: Serine/threonine-protein kinase PLK1 (Homo sapiens) (UniProt P53350)
# Assay: qHTS for Inhibitors of PLK1-PDB (polo-like kinase 1 - polo-box domain): Primary Screen; note: nearly all actives have a fitted effect of over 65% in size; for max response, negative = inhibition: series mostly up to about 57 µM
# Conditions: Plk1 PBD binding of FITC phosphopeptide, fluorescence polarization
# Source text: The polo-like kinase 1 (Plk1) is a member of a conserved subfamily of serine / threonine protein kinases that plays a pivotal roles in cell proliferation. It has a C-terminal non-catalytic region called the polo-box domain (PBD) that plays a crucial role in the subcellular localization of the Plk1. […] Furthermore, depletion of the overexpressed Plk1 by RNAi efficiently induces apoptotic cell death in cancer and reduces tumor growth in mouse xenograft models. Thus, targeting Plk1 is an appealing strategy for anti-cancer therapy. Therefore, this project aimed to screen the Molecular Libraries Small Molecule Repository (MLSMR) using a novel approach to find inhibitors that target the Plk1 PBD instead of the conventional N-terminal catalytic domain. This project employed a fluorescence polarization (FP) assay using a FITC-conjugated phospho-9-mer (p-9-mer) peptide and purified human Plk1 PBD protein. The identified small molecule inhibitors of Plk1 PBD can then further be developed into useful tools for biomedical and clinical research that complements or replaces current relevant disease therapy. NIH Chemical Genomics Center [NCGC] NIH Molecular Libraries Probe Centers Network [MLPCN] MLPCN Grant: MH100728 Assay Submitter (PI): Kyung Lee, NCI
# Four microliter of 25 nM FITC-p-9-mer + 60 nM Plk1 PBD in buffer solution (final concentrations 25 nM and 60 nM respectively) or 4 uL of 25 nM FITC-p-9-mer (final concentration 25 nM) in buffer will be dispensed into a 1,536 Greiner medium-binding black solid plate. Small molecules at final concentrations of 18 nM to 57 uM and positive control phospho-9-mer (sequence: Ac-PPLHSpTAI-NH2) at final concentrations 26 nM to 57 uM and phospho-13-mer (sequence: Ac-[…]pTAI-NH2) at final concentrations of 1 nM to 2.3 uM will be pin-transferred (23 nL) to the plate via a Kalypsys pin-tool robotics equipped with a 1,536-pin array. The reaction plate will be centrifuged for 1 min at 1000 rpm and incubated at room temperature for 10 min. The FITC fluorescence signals will be read using the PerkinElmer ViewLux plate reader at 480 / 20 nm excitation and 540 / 20 nm S and P polarization emission wavelengths. Reagent bottles will be kept submerged into 4 °C recirculating chiller bath and all liquid lines will be covered with aluminum foil to minimize degradation. Library plates will be screened starting from the lowest to the highest concentrations to minimize compound carryover. Vehicle only plates, with DMSO being pin-transferred instead of compound solutions, will be included regularly throughout the screen to record any systematic shifts in assay signal.
# % is set by controls: 0 for no effect and ±100 for the full control effect; potency is the fitted concentration of half-maximal effect.
# Serine/threonine-protein kinase PLK1 (Homo sapiens), sequence (P53350 whole entry, looked up, the tested form may be a part): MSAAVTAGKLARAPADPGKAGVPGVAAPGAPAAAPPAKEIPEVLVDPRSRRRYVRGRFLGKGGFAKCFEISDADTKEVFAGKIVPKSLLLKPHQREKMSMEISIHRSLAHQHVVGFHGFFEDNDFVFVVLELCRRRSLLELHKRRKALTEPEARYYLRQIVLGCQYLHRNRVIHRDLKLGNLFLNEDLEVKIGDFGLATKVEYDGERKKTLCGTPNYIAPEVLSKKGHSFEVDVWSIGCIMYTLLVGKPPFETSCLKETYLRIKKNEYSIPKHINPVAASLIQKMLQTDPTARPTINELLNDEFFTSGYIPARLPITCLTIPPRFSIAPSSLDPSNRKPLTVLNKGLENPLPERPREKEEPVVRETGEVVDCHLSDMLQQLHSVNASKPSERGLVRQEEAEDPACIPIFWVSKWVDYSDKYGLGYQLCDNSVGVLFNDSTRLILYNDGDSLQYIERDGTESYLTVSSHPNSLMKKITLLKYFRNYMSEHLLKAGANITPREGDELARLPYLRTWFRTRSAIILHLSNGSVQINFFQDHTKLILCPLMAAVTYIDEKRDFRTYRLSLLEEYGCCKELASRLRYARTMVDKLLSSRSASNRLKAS
Compound,"max response, negative = inhibition",Potency
CCc1ccc(NC(=O)C(=O)NNC(=O)c2cccs2)cc1,-20.4% (inactive),
CCN(CC)CCCC(C)n1c2nc(=O)[nH]c(=O)c-2nc2cc(Cl)ccc21 (centres undefined),,0.752 µM (active)
CCC(c1nc2ccccc2[nH]1)n1c(=O)c(-c2cccs2)nc2ccccc21 (centres undefined),7.42% (inactive),
CSc1sc(C(=O)NC(=O)NCc2cccnc2)c(C)c1-c1ccon1,-0.192% (inactive),
O=S1(=O)C[C@@H](N2CCN(CCO)CC2)[C@H](COCc2ccccc2)N1,-14.5% (inactive),
COCCCN1C(=O)C(=O)/C(=C(/O)c2ccc3c(c2)CC(C)O3)C1c1cccnc1 (centres undefined),-4.58% (inactive),
CCC(C)CN1C(=O)CSCC1(C)C(=O)NCc1ccccc1 (centres undefined),-12.2% (inactive),
Cc1ccc(C)c(S(=O)(=O)N2CC(=O)Nc3ccccc32)c1,,23.8 µM (active)
Cc1ccccc1C1=N/C(=C/c2cccnc2)C(=O)O1,-12.6% (inactive),
CCc1nc2c(OCCc3cccc(OC)c3)cccn2c1N(C)C(=O)c1ccc(C)cc1,-4.74% (inactive),
CCOC1=C2CN(S(=O)(=O)c3ccc(C)cc3)[C@H](c3cccs3)C[C@H]2[C@H]2C(=O)N(c3ccccc3)C(=O)[C@H]2C1,-0.0091% (inactive),
COc1ccc(C(=O)C2CCCN(C(=O)c3ccc(OC)o3)C2)c(C)c1 (centres undefined),-27.3% (inactive),
CCCCC(=O)NNC(=S)NC(=O)C(c1ccccc1)c1ccccc1,,26.7 µM (active)
CNC(=O)c1ccc(CN(C)C(=O)c2cc(C3CC3)nc3c2cnn3C(C)C)cc1,-13.7% (inactive),
COC(=O)[C@@]12C[C@@H](CC(=O)NCc3cccc(C(F)(F)F)c3)C(=O)N(Cc3ccco3)C1=CCC(C)(C)C2,-2.23% (inactive),
C=CS(=O)c1sc(Cl)c(N2CCOCC2)c1[N+](=O)[O-] (centres undefined),,1.34 µM (active)
COc1ccc2c(c1)CCCO[C@]21O[C@H](CCO)C[C@H](O)[C@H]1O,-7.9% (inactive),
Cc1cc(C)nc(N(C#N)CC(=O)Nc2ccccc2)n1,-10.2% (inactive),
Cc1ccc(S(=O)(=O)N2[C@@H](c3ccccc3F)C(C(=O)O)=CC[C@H]2c2ccc(Cl)cc2)cc1,-15.9% (inactive),
CC(O)(c1cccc(F)c1)c1nc(-c2ccc3c(c2)OCO3)cs1 (centres undefined),-0.065% (inactive),
O=C(Nc1ccccc1)c1nnsc1S(=O)(=O)c1ccc(Cl)cc1,,4.74 µM (active)
Cc1onc(-c2ccccc2)c1-c1nnc(COC(=O)c2ccc(N(C)C)cc2)o1,5.92% (inactive),
COc1cccc(NC(=O)Nc2ccc(F)cc2)c1,-6.36% (inactive),
COc1ccc(C(=O)N2CCC(C(=O)Nc3cccc(C)c3)CC2)cc1OC,-1.21% (inactive),
CCC(C(=O)NCc1cccnc1)n1nc(C)c2sc3ccccc3c2c1=O (centres undefined),,26.7 µM (active)
Cc1ccc(S(=O)(=O)CC(=O)Nc2sc(C)c(C)c2C(N)=O)cc1,-9.45% (inactive),
CCCCc1nc2ccc(F)cc2cc1C,-7.86% (inactive),

Compound,"max response, negative = inhibition",Potency
Cn1c(SCC(=O)Nc2nccs2)nnc1-c1cccnc1,-6.93% (inactive),
COc1ccccc1CNC(=O)c1cc(-c2cc(Cl)ccc2C)n[nH]1,0.345% (inactive),
CC(C(=O)O)N1C(=O)c2cccc3cccc1c23 (centres undefined),-10.8% (inactive),
COc1ccc(-c2[nH]nc3c2C(c2ccncc2)C(C#N)=C(N)O3)cc1 (centres undefined),-28.1% (inactive),
Cc1cccc(CN2CCN(C3CN(Cc4cn(Cc5ccccc5F)nn4)S(=O)(=O)C3)CC2)c1 (centres undefined),3.36% (inactive),
CC(C)c1cc(C(=O)N(C)C2CCCN(Cc3ccccc3F)C2)n(C)n1 (centres undefined),-5.2% (inactive),
O=C(COc1ccccc1)Nc1ccc(C(=O)N2CCCC2)cc1,-9.45% (inactive),
CCc1nc2ccc(C(=O)NC3CCN(Cc4ccccc4)CC3)cn2c1N(CC)CCOC,-18.3% (inactive),
c1cc(-c2ccc3[nH]ccc3c2)n2ccnc2c1,-9% (inactive),
Cc1nc2c(OCc3ccc(Cl)cc3Cl)cccn2c1N(C)CC1CC1,-13% (inactive),
CCC(C)CN1C(=O)CN(S(C)(=O)=O)CC1(C)C(=O)Nc1ccc2c(c1)OCCO2 (centres undefined),-14.3% (inactive),
COc1ccc(C2C(C#N)=C(N)N(c3ncn[nH]3)C3=C2C(=O)CCC3)cc1 (centres undefined),,26.7 µM (active)
CCNC(=O)C1(C)CCN(Cc2ccc(C(=O)OCC)o2)C1 (centres undefined),3.81% (inactive),
Cc1cccc(NC(=O)c2nc(S(=O)(=O)Cc3ccccc3)ncc2Cl)c1,,8.44 µM (active)
COc1ccc2nc(N3C(=O)C(O)=C(C(=O)c4ccco4)C3c3ccco3)sc2c1 (centres undefined),-16.7% (inactive),
C=CCn1c(SCCOc2ccc(OC)cc2)nnc1C(NC(=O)c1ccc(OC)cc1)C(C)C (centres undefined),-13.7% (inactive),
OC[C@@H]1CN(C2CCCC2)C[C@H](n2cnc3c(NC4CCC4)ncnc32)O1,-3.48% (inactive),
COc1ccc2[nH]c3c(C)c4cc[n+](C)cc4c(C)c3c2c1,-4.23% (inactive),
COc1ccccc1C(=O)NC(=S)Nc1ccc(N2CCOCC2)cc1,,26.7 µM (active)
COc1ccc(CNC(=O)c2ccc(-c3cccnc3)c3ccoc23)cc1OC,-7.35% (inactive),
COc1ccc(-n2c(-c3ccc(Cl)cc3)n[nH]c2=S)c(OC)c1,-18.3% (inactive),
CC(=O)NS(=O)(=O)c1ccc(NC(=O)/C=C/c2ccccc2Cl)cc1,,29.9 µM (active)
CC(C)c1cccc(-c2csc(C(O)c3ccccc3)n2)c1 (centres undefined),-9.83% (inactive),
O=C(Nc1ccc(F)cc1)c1ccc(S(=O)(=O)NCc2cccnc2)cc1,-1.16% (inactive),
O=C(NCCC1=CCCCC1)c1ccc(-n2cncn2)cc1,7.38% (inactive),
O=S1(=O)CC(N2CCC(Cc3ccccc3)CC2)CN1Cc1ccccc1 (centres undefined),-4.73% (inactive),
C[C@H]1CN([C@@H](C)CO)C(=O)CCCn2cc(nn2)CO[C@@H]1CN(C)S(=O)(=O)c1ccc(-c2ccccc2)cc1,-23.9% (inactive),
